Source: PubChem BioAssay (Tox21)
“And” between values parts separate entries of the source, which are not always exact repeats. Identical values can stand only once. A structure can be active in one record and inactive in another. The source made the active and inactive calls. Unless noted, the call rests on the fitted dose curve; in most records, active means well fitted curve in the direction sought with a large enough effect in the repeat runs; inconclusive means weak or mixed curves; inactive means no such curve, though single readings can be large; an effect the other way counts as inactive or inconclusive.

Experiments:
[1] = qHTS assay to identify small molecule antagonists of the thyroid receptor (TR) signaling pathway - cell viability counter screen (AID 743064); further: nearly all actives have a fitted effect of over 50% in size; further: potency means the concentration at half of the fitted maximal effect
Outline: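 GH3.TRE-Luc cells, 4 h pre-plating; cpd + T3 1 nM final; 37 °C 23.5 h; CellTiter-Fluor 30 min; fluorescence read.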

[2] = qHTS assay to identify small molecule antagonists of the thyroid receptor (TR) signaling pathway (AID 743065); further: nearly all actives have a fitted effect of over 55% in size; further: potency means the concentration at half of the fitted maximal effect
Outline: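 GH3.TRE-Luc rat pituitary cells (two TREs driving luciferase) were dosed with compound, then stimulated with 1 nM T3 (final) for 23.5 h at 37 C. ONE-Glo luminescence was the read-out, with CellTiter-Fluor fluorescence as the cytotoxicity counter-screen.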

[3] = system: thyroid hormone receptor (rat, GH3 cells); experiment: qHTS assay to identify small molecule agonists of the thyroid receptor (TR) signaling pathway (AID 743066; calls by dose curve)
[4] = qHTS assay to identify small molecule antagonists of the estrogen receptor alpha (ER-alpha) signaling pathway - cell viability counter screen (AID 743074; calls by dose curve;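 further: HEK293 cells carrying ER-alpha-UAS-bla reporter stimulated with 17beta-estradiol; nearly all actives have a fitted effect of over 45% in size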; further: potency means the concentration at half of the fitted maximal effect)
[5] = qHTS assay to identify small molecule antagonists of the estrogen receptor alpha (ER-alpha) signaling pathway using the BG1 cell line - cell viability counter screen (AID 743081);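 further: compound given together with 17beta-estradiol as the ER stimulus; nearly all actives have a fitted effect of over 45% in size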; further: potency means the concentration at half of the fitted maximal effect
Aromatase (Homo sapiens) = Aromatase (Homo sapiens) (UniProt P11511); experiment: qHTS assay to identify aromatase inhibitors (AID 743083); further: nearly all actives have a fitted effect of over 55% in size; further: potency means the concentration at half of the fitted maximal effect
Chain of Aromatase (Homo sapiens) (P11511 whole entry, looked up): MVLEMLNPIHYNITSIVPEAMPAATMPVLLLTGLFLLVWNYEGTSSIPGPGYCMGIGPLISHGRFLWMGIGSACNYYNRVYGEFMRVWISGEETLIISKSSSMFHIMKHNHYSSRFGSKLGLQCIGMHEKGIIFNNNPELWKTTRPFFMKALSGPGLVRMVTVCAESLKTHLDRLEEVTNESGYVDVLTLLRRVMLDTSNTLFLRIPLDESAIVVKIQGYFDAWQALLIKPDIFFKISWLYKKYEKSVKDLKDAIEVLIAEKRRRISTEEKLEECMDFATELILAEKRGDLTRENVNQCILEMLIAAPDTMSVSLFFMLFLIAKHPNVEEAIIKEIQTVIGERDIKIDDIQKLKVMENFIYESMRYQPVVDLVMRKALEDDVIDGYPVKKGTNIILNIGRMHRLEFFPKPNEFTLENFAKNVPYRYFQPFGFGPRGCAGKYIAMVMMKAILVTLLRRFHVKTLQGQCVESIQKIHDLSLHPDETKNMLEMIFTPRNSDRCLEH

[6] = qHTS assay to identify aromatase inhibitors - cell viability counter screen (AID 743084);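 further: cells stimulated with testosterone during compound exposure; nearly all actives have a fitted effect of over 55% in size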; further: potency means the concentration at half of the fitted maximal effect
[7] = target: Aryl hydrocarbon receptor (Homo sapiens) (UniProt P35869); experiment: qHTS assay to identify small molecule that activate the aryl hydrocarbon receptor (AhR) signaling pathway (AID 743085); further: nearly all actives have a fitted effect of over 15% in size; further: potency means the concentration at half of the fitted maximal effect;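 on activation: HG2L7.5c1 human HepG2 liver cells with stably integrated DRE-driven firefly reporter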
Chain of Aryl hydrocarbon receptor (Homo sapiens) (P35869 whole entry, looked up): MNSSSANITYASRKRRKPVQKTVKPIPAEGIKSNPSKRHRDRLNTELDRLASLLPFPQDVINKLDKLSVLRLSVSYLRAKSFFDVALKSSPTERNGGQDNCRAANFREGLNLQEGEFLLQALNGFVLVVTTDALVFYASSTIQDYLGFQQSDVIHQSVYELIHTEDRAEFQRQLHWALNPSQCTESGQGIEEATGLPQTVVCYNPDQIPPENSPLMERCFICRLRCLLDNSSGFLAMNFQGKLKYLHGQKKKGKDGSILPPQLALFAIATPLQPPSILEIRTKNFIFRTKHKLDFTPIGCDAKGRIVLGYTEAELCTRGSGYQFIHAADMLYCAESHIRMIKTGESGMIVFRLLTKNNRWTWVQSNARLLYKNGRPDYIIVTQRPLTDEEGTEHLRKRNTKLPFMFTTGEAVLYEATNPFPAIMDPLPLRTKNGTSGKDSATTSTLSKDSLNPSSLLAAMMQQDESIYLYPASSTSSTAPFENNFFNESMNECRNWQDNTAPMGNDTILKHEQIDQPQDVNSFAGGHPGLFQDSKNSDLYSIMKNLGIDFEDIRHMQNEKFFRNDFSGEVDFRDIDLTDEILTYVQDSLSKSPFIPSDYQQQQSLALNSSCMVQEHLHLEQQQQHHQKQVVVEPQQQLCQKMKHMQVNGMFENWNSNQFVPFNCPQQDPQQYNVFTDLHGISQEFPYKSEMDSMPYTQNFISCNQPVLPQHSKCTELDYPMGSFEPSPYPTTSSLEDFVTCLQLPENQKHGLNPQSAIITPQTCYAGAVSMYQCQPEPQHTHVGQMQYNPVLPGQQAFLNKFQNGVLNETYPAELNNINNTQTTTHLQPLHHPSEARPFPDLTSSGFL
Outline: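 Luminescence read-out: ONE-Glo reagent, 30 min at room temperature, in HG2L7.5c1 HepG2 reporter cells treated 24 h at 37C. Viability was measured beforehand by CellTiter-Fluor fluorescence after 30 min at 37C.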

[8] = qHTS assay to identify small molecule that activate the aryl hydrocarbon receptor (AhR) signaling pathway - cell viability counter screen (AID 743086); further: nearly all actives have a fitted effect of over 45% in size; further: potency means the concentration at half of the fitted maximal effect;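 on viability change, negative = cytotoxic: HepG2 liver cells carrying the AhR DRE luciferase reporter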
Outline: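 HepG2-AhR-luc (HG2L7.5c1) cells, 4000/well, treated 24 h at 37 C with compound; viability measured as CellTiter-Fluor fluorescence after 30 min in the same wells as the luciferase read.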

[9] = target: Peroxisome proliferator-activated receptor gamma (Homo sapiens) (UniProt P37231); experiment: qHTS assay to identify small molecule agonists of the peroxisome proliferator-activated receptor gamma (PPARg) signaling pathway (AID 743094; active means well fitted activation curve with a large enough effect in the signal ratio in the repeat runs, not every such curve was filed as active; inconclusive means weak or mixed curves, or effect the other way; inactive means no such curve, though single readings can be large or run the other way; the % refers to the signal ratio)
Chain of Peroxisome proliferator-activated receptor gamma (Homo sapiens) (P37231 whole entry, looked up): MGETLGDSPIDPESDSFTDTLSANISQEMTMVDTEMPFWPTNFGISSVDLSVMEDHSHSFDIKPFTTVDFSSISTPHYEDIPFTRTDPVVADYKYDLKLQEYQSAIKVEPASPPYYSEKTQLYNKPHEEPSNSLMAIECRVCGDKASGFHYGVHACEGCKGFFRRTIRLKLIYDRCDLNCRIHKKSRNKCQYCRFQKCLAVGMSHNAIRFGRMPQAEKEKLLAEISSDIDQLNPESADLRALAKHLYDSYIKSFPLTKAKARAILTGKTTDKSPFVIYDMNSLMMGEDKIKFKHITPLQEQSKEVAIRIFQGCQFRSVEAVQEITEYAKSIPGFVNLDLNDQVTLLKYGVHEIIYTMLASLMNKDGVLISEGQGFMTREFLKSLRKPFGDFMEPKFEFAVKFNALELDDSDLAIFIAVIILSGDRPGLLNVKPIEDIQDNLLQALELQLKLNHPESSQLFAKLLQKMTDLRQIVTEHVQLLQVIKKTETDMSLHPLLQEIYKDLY
Outline: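 Beta-lactamase FRET fluorescence was the read-out after a 1 h room-temperature substrate step, following 17 h compound treatment at 37C of HEK293H cells expressing a UAS-driven bla reporter responsive to PPARg.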

[10] = target: Peroxisome proliferator-activated receptor gamma (Homo sapiens) (UniProt P37231); experiment: qHTS assay to identify small molecule antagonists of the peroxisome proliferator-activated receptor gamma (PPARg) signaling pathway (AID 743191; calls by dose curve; further: nearly all actives have a fitted effect of over 30% in size; further: potency means the concentration at half of the fitted maximal effect)
Outline: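 GeneBLAzer PPARg UAS-bla HEK293H cells, 5 h post-plating, exposed to compounds 17 h at 37C. LiveBLAzer B/G FRET substrate added for 1 h at room temperature; beta-lactamase reporter read by fluorescence intensity.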

[11] = qHTS assay to identify small molecule antagonists of the peroxisome proliferator-activated receptor gamma (PPARg) signaling pathway - cell viability counter screen (AID 743194); further: nearly all actives have a fitted effect of over 55% in size; further: potency means the concentration at half of the fitted maximal effect
Outline: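 Cytotoxicity counter screen in PPARg-bla HEK293H cells, same wells as reporter assay. Compounds plus 50 nM rosiglitazone (final) for 17 h at 37 C, then viability read by CellTiter-Glo luminescence.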

[12] = qHTS assay for small molecule agonists of the antioxidant response element (ARE) signaling pathway (AID 743202; active means well fitted activation curve with a large enough effect in the signal ratio in the repeat runs, not every such curve was filed as active; inconclusive means weak or mixed curves, or effect the other way; inactive means no such curve, though single readings can be large or run the other way; the % refers to the signal ratio; further: potency means the concentration at half of the fitted maximal effect)
Outline: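 ARE-bla HepG2 cells (beta-lactamase reporter under the antioxidant response element), plated 5 hours, then exposed to compounds 16 hours at 37 C. LiveBLAzer B/G FRET substrate added for 2 hours at room temperature; fluorescence intensity read.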

[13] = qHTS assay for small molecule agonists of the antioxidant response element (ARE) signaling pathway - cell viability counter screen (AID 743203; calls by dose curve; further: nearly all actives have a fitted effect of over 55% in size; further: potency means the concentration at half of the fitted maximal effect)
Outline: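 HepG2 cells carrying ARE-driven beta-lactamase; 2,000 cells/well; 5 hrs plating; compound pinned from DMSO; 16 hrs 37C/5% CO2; CellTiter-Glo added; 30 min RT; luminescence.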

[14] = target: Estrogen receptor (Homo sapiens) (UniProt P03372); experiment: qHTS assay to identify small molecule agonists of the estrogen receptor alpha (ER-alpha) signaling pathway (AID 743075; calls by dose curve;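 further: HEK293 GripTite cells with ER-alpha and UAS-driven beta-lactamase reporter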; further: potency means the concentration at half of the fitted maximal effect)
Chain of Estrogen receptor (Homo sapiens) (P03372 whole entry, looked up): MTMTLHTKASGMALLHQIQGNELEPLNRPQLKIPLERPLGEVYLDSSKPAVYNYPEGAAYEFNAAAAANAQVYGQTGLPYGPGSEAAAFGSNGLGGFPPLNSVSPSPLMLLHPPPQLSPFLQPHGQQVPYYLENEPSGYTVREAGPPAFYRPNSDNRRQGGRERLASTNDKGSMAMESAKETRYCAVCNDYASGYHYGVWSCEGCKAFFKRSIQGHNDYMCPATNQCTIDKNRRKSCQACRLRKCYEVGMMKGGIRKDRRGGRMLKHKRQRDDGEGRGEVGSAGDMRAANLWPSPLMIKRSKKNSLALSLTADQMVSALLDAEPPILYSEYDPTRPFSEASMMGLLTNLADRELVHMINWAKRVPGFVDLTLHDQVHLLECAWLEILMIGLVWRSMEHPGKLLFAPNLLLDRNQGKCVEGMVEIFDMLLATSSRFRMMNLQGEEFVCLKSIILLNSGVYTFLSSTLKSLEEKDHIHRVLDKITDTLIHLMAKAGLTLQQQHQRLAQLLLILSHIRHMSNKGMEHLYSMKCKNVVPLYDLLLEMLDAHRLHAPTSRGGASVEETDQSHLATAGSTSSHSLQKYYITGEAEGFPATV

[15] = target: Estrogen receptor (Homo sapiens) (UniProt P03372); experiment: qHTS assay to identify small molecule agonists of the estrogen receptor alpha (ER-alpha) signaling pathway using the BG1 cell line (AID 743079); conditions: BG1Luc4E2 cells, ERE-luciferase agonist, 22 h; activation: at 70.3 µM (top of the series); further: nearly all actives have a fitted effect of over 20% in size; further: potency means the concentration at half of the fitted maximal effect
[16] = qHTS assay to identify small molecule antagonists of the estrogen receptor alpha (ER-alpha) signaling pathway using the BG1 cell line (AID 743080; calls by dose curve; further: nearly all actives have a fitted effect of over 25% in size; further: potency means the concentration at half of the fitted maximal effect); conditions: BG1Luc4E2 ERE-luciferase antagonist mode, luminescence; activity change, negative = inhibition: at 70.3 µM (top of the series)
Outline: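 Antagonist mode: compounds in DMSO were pinned onto BG1-Luc-4E2 cells alongside 17beta-estradiol agonist, incubated 21.5 h, and ERE-driven luciferase measured with ONE-Glo. Cytotoxicity was multiplexed using CellTiter-Fluor fluorescence.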

[17] = qHTS assay for small molecule activators of the heat shock response signaling pathway - cell viability counter screen (AID 743209); further: nearly all actives have a fitted effect of over 50% in size; further: potency means the concentration at half of the fitted maximal effect
Outline: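 Luminescence from CellTiter-Glo, added after the beta-lactamase FRET read, gave the viability signal. Cells were HSE-bla HeLa treated with DMSO-dissolved compounds for 5 h at 37 C following overnight plating.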

[18] = qHTS assay for small molecule activators of the heat shock response signaling pathway (AID 743210; active means well fitted activation curve with a large enough effect in the signal ratio in the repeat runs, with a control signal flat, not every such curve was filed as active; inconclusive means weak or mixed curves; the % refers to the signal ratio)
Outline: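 HSE-bla HeLa cells (beta-lactamase reporter under heat shock response elements), plated overnight, then exposed to compounds 5 h at 37 C; LiveBLAzer B/G FRET substrate added, 2.5 h at room temperature, fluorescence intensity read.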
On the % scale 0 is the no-effect control and ±100 the full control effect.

C/C=C/C=N/NC(=O)c1ccncc1
active: Potency [7] 9.44 µM | Potency [12] 6.68 µM
inactive: Potency [1] | Potency [2] | Potency [3] | Potency [4] | Potency [5] | Potency (Aromatase (Homo sapiens)) | Potency [6] | Potency [8] | Potency [9] | Potency [10] | Potency [11] | Potency [13]

CN(C)CCCN1c2ccccc2CCc2ccccc21
inactive: Potency [3] | Potency [4] | Potency [5] | Potency (Aromatase (Homo sapiens)) | Potency [6] | Potency [7] | Potency [11]
active: Potency [1] 5.96 µM | Potency [2] 23.7 µM

COC(=O)[C@]1(C)CCC[C@@]2(C)[C@H]1CC=C1C=C(C(C)C)CC[C@@H]12
active: Potency [1] 48.6 µM | Potency [2] 43.3 µM | Potency [11] 54.9 µM | Potency [12] 61.1 µM
inactive: Potency [3] | Potency [4] | Potency [5] | Potency [8] | Potency [13]

O=C1c2c(O)ccc(O)c2C(=O)c2c(NCCNCCO)ccc(NCCNCCO)c21
inactive: Potency [3] | Potency [4] | Potency [5] | Potency [7]
active: Potency [1] 0.569 µM | Potency [2] 0.507 µM | Potency (Aromatase (Homo sapiens)) 9.02 µM

c1ccc(Nc2cccc3ccccc23)cc1
active: Potency [1] 69.5 µM | Potency [2] 69.5 µM | Potency [14] 44.2 µM [inconclusive] and 17.4 µM [activator] | Potency [15] 13.9 µM and 9.69 µM | Potency (Aromatase (Homo sapiens)) 43.8 µM and 61.1 µM | Potency [6] 39.1 µM | Potency [7] 49.2 µM and 54.5 µM
49.6 µM (active) and inactive: Potency [10]
inactive: Potency [3] | Potency [4] | Potency [16] | Potency [5] | Potency [8] | Potency [9] | Potency [11] | Potency [12] | Potency [13] | Potency [17] | Potency [18]

Cc1cccc(Br)c1
inactive: Potency [1] | Potency [2] | Potency [3] | Potency [4] | Potency [5] | Potency (Aromatase (Homo sapiens)) | Potency [6] | Potency [7] | Potency [8] | Potency [10] | Potency [11] | Potency [12] | Potency [13] | Potency [17] | Potency [18]

O=C(O)CC(=O)O
inactive: Potency [1] | Potency [2] | Potency [3] | Potency [4] | Potency [5] | Potency (Aromatase (Homo sapiens)) | Potency [6] | Potency [7] | Potency [8] | Potency [10] | Potency [11] | Potency [13] | Potency [17] | Potency [18]

CCCCCCC(C)Nc1ccc(Nc2ccccc2)cc1 (stereo unspecified)
active: Potency [1] 61.1 µM | Potency [2] 43.3 µM | Potency [17] 49 µM
inactive: Potency [3] | Potency [5] | Potency (Aromatase (Homo sapiens)) | Potency [6] | Potency [8] | Potency [13]

O=C(O)CCCCCCC(=O)O
inactive: Potency [1] | Potency [2] | Potency [3] | Potency [4] | Potency [5] | Potency (Aromatase (Homo sapiens)) | Potency [6] | Potency [7] | Potency [8] | Potency [9] | Potency [10] | Potency [11] | Potency [12] | Potency [13] | Potency [17] | Potency [18]

C=CC(=O)OCCOCC(CC)(COCCOC(=O)C=C)COCCOC(=O)C=C
active: Potency (Aromatase (Homo sapiens)) 10.1 µM | Potency [6] 2.84 µM | Potency [8] 71.4 µM
inactive: Potency [1] | Potency [2] | Potency [3] | Potency [4] | Potency [7] | Potency [13]

N[C@@H](CSSC[C@H](N)C(=O)O)C(=O)O
inactive: Potency [1] | Potency [2] | Potency [3] | Potency [4] | Potency [5] | Potency (Aromatase (Homo sapiens)) | Potency [6] | Potency [7] | Potency [8] | ratio activity, negative = inhibition [10] 3.31% [at 0.55 µM] | activity change, negative = cytotoxicity [11] 9.18% [at 0.55 µM] | activation [12] 9.27% [at 0.756 µM] | viability change, negative = cytotoxic [13] -0.389% [at 0.756 µM]

CCN1CCN(c2cc(-c3ccc(F)cc3)c3c(n2)CCCCCC3)CC1
active: Potency [1] 13.3 µM | Potency [2] 18.8 µM
inactive: Potency [3] | Potency [4] | Potency (Aromatase (Homo sapiens)) | Potency [6] | Potency [7] | Potency [8] | Potency [9] | Potency [10] | Potency [11] | Potency [13] | Potency [17] | Potency [18]

CC(C)(c1cc(Br)c(OCCO)c(Br)c1)c1cc(Br)c(OCCO)c(Br)c1
active: Potency [1] 47.5 µM | Potency [2] 9.47 µM | Potency [11] 17 µM | Potency [13] 18.9 µM | Potency [17] 17 µM
inactive: Potency [3] | Potency [14] | Potency [6] | Potency [8] | Potency [9]

O=C1c2c(O)ccc([N+](=O)[O-])c2C(=O)c2c([N+](=O)[O-])ccc(O)c21
active: Potency [1] 6.8 µM | Potency [2] 6.8 µM | Potency [4] 38.5 µM | Potency [5] 30.4 µM | Potency (Aromatase (Homo sapiens)) 6.06 µM | Potency [6] 9.6 µM | Potency [8] 19.2 µM | Potency [10] 6.85 µM | Potency [11] 8.63 µM | Potency [13] 3.82 µM | Potency [17] 10.9 µM
inactive: Potency [3] | Potency [7]

CCCCCCOc1ccc(O)cc1
active: Potency [1] 12.2 µM | Potency [2] 6.86 µM | Potency [15] 8.63 µM | Potency [12] 27.3 µM
inactive: Potency [3] | Potency [14] | Potency [5] | Potency [8] | Potency [13] | Potency [17] | Potency [18]

CCCCCCOc1cc(C)c(O)c(C)c1C
inactive: Potency [3] | Potency [4] | Potency [14] | Potency [15] | Potency [5] | Potency [8] | Potency [9] | Potency [11]
active: Potency [1] 49.2 µM | Potency [2] 55.1 µM | Potency (Aromatase (Homo sapiens)) 43.8 µM | Potency [6] 49.2 µM

Cc1c(C(=O)O)cccc1[N+](=O)[O-]
inactive: Potency [1] | Potency [2] | Potency [3] | Potency [4] | Potency [5] | Potency (Aromatase (Homo sapiens)) | Potency [6] | Potency [7] | Potency [8] | Potency [10] | Potency [11] | Potency [12] | Potency [13] | Potency [17]

CCCCCCCCCCCCCC[n+]1ccccc1
active: Potency [1] 6.86 µM | Potency [2] 2.43 µM | Potency [4] 24.5 µM | Potency [16] 4.86 µM | Potency (Aromatase (Homo sapiens)) 6.11 µM | Potency [6] 54.5 µM | Potency [8] 54.5 µM | Potency [11] 17.4 µM | Potency [13] 27.3 µM | Potency [17] 30.9 µM
inactive: Potency [3] | Potency [14] | Potency [7]
